Assay outcomes (PubChem)
Many of the other results were omitted from the sample, so hits are more common in it than they were.
PRC2 inh: EZH2 (human) methyltransferase inhibition | Q15910 | PRC2 H3K27 methylation, DELFIA TRF, 1 h | inhibition, % at 12.5 µM | 57,000 tested, 0.35% active;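 active means mean inhibition of replicates at least 50% and every single replicate also reaching 50%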;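 further: dimethyl H3K27 on biotinylated H3 21-44 peptide detected by antibody; plate controls were median neutral control wells for no effect and median positive control wells for full effect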
Active calls of the source: *.

SMILES | PRC2 inh
NC(=O)[C@@H]1[C@H]2C(=O)O[C@H](c3ccccc3)[C@H](c3ccccc3)N2[C@H](c2ccc(OCCO)cc2)[C@@]12C(=O)Nc1ccc(C#CC3(O)CCCCCC3)cc12 | -29
COC(=O)C1=CO[C@@H](O[C@@H]2O[C@H](CO)[C@@H](O)[C@H](O)[C@H]2O)[C@@H]2[C@@H]3CN4CCc5c([nH]c6ccccc56)[C@]4(C[C@H]12)O3 | 52*
O=C(O)C1C2C=CC(C2)C1C(=O)N1CCc2c([nH]c3ccccc23)C1C(F)(F)F (stereo unspecified) | -9
COC(=O)c1c(NC(=S)Nc2nc(C)cc(C)n2)sc2c1CCC2 | -28
Clc1ccc2nc(SCc3csc(Nc4ccccc4)n3)oc2c1 | 42
Cc1cccc(N=C2NC(=O)/C(=C/c3ccc(F)cc3)S2)c1C | 42
COc1cc(C2OC[C@@H]3[C@@H](c4cc(OC)c(O)c(OC)c4)OC[C@H]23)cc(OC)c1O (stereo partly specified) | -27
O=C(CSc1nc2ccccc2c(=O)[nH]1)Nc1ccc(Br)c(Cl)c1 | 55*
Cc1cccc(NC(=O)c2ccccc2NC(=O)COc2ccccc2)c1C | 4
CC1(C)[C@H]2CC=C(/C=N\NC(=O)CCCCCC(=O)Nc3ccccc3O)[C@@H]1C2 | 6
Cc1ccc(N(C(C)C(=O)NC2CCCCC2)S(C)(=O)=O)cc1C (stereo unspecified) | -4
Cc1ccc(C)c(NC(=O)c2ccc(OCC(=O)Nc3cccc(Cl)c3)cc2)c1 | 4
O=c1c(O[C@@H]2O[C@H](CO)[C@@H](O)[C@H](O)[C@H]2O)c(-c2ccc(O)c(O)c2)oc2cc(O)cc(O)c12 | 58*
O=C(O)COc1ccc(Cl)cc1CO | -5
O=C(CCCCCC(=O)N/N=C/c1ccc(Br)o1)NO | -1
COc1cc(C(c2c[nH]c3ccccc23)c2c[nH]c3ccccc23)c(O)c([N+](=O)[O-])c1 | 8
O=C(NCc1c(OC(=O)c2cccc([N+](=O)[O-])c2)ccc2ccccc12)c1ccccc1 | 11
Cc1cc(Oc2ccccc2)nc(SCC(N)=O)n1 | 0
Cc1cc(=O)oc2cc(NC(=S)NCc3cccnc3)ccc12 | -9
CC1OC(Oc2cc(O)c3c(=O)cc(-c4ccc(O)cc4)oc3c2C2OC(CO)C(O)C(O)C2O)C(O)C(O)C1O (stereo unspecified) | 2
COC(=O)c1c(-c2ccc(OC)c(OC)c2)csc1NC(=O)COc1ccccc1 | -17
Cc1ccc(C(=O)CSc2nc3ccccc3o2)cc1[N+](=O)[O-] | 23
O=C(CSc1n[nH]c(-c2ccco2)n1)Nc1ccc(F)cc1 | 0
O=C(CSc1nc2ccccc2[nH]1)Nc1ccc(Cl)c(Br)c1 | 54*
CC(=O)Nc1ccc(NC(=O)CN(C)S(=O)(=O)c2ccc(Cl)cc2)cc1 | -4
